ChEMBL document CHEMBL1201862, “PubChem BioAssay data set” (2004)
Screen size: about 400,000 compounds; about 2,100 (0.53%) were called active. About 14% were inconclusive and are not listed. This is one part of a sample in which actives are shown more often than they occur. The rule behind the calls is not given here.

Target: Ataxin-2 (Homo sapiens) (UniProt Q99700)
Test: qHTS for Inhibitors of ATXN expression.
Format: functional

Ataxin-2 (Homo sapiens), sequence (Q99700 whole entry): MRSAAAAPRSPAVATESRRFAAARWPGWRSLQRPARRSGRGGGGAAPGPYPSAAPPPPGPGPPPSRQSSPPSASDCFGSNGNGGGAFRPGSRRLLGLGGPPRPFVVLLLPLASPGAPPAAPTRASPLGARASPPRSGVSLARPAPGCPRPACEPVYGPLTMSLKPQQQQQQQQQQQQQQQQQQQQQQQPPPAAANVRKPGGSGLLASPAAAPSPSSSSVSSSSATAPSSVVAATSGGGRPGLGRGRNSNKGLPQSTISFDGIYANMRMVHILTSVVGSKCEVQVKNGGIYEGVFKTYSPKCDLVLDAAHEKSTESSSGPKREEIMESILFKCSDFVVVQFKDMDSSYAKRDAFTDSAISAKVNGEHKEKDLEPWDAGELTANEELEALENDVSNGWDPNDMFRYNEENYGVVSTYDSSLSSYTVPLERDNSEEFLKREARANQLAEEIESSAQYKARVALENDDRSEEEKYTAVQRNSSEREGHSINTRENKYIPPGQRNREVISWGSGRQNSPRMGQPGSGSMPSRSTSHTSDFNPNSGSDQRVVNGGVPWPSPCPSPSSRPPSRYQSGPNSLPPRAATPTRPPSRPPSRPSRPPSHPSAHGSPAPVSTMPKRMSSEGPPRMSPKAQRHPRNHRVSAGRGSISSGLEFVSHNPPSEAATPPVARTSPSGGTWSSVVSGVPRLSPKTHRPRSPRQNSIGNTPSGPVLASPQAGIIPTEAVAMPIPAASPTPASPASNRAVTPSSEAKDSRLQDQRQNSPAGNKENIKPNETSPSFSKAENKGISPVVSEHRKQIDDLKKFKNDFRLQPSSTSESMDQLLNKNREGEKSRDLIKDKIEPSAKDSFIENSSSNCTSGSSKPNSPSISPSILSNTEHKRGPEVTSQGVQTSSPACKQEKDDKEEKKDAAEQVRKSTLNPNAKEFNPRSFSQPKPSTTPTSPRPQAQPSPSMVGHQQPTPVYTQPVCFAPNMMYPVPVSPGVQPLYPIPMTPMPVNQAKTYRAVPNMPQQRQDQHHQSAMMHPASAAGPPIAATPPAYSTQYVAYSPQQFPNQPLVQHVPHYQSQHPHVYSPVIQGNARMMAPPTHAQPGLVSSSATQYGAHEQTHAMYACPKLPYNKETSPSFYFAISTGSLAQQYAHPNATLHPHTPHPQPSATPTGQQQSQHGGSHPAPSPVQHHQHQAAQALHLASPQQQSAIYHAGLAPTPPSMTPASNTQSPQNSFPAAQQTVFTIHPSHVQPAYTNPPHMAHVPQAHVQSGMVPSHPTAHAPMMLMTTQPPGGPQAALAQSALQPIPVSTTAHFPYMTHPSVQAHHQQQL

Row | SMILES | Potency
1 | CC(=O)Oc1cc2oc(=O)cc(C)c2cc1Cl | inactive
2 | CC(C)N1C/C(=C/c2ccsc2)C(=O)/C(=C/c2ccsc2)C1 | 39.8 µM (active)
3 | CCc1cc2c(CN3CCN(Cc4ccccc4)CC3)cc(=O)oc2cc1O | inactive
4 | COC(=O)C(=O)C/C(=N/Nc1ncnc2ccccc12)c1ccc(Cl)cc1 | inactive
5 | c1ccc(-c2cn3nc(-c4ccccc4)c(-c4ccccc4)nc3n2)cc1 | inactive
6 | Cc1cccc(C2=NN(c3ccccc3)[C@H](CO)[C@H]2c2ccccc2)c1 | inactive
7 | Cc1ccc(NC(=O)CSCC(=O)OCc2cc(=O)oc3cc(O)ccc23)c(C)c1 | inactive
8 | O=S(=O)(c1ccc(Cl)cc1)N(Cc1cccnc1)Cc1cc2ccccc2nc1O | 25.1 µM (active)
9 | O=C(NC1CCCCC1)Sc1ccc(Cl)cc1 | 35.5 µM (active)
10 | CCOC(=O)Cc1c(C)nc2c(-c3ccc(Cl)cc3)c(C)nn2c1C | inactive
11 | Cc1c(O)ccc2c(CC(=O)N[C@@H](Cc3ccc(O)cc3)C(=O)O)cc(=O)oc12 | inactive
12 | Cc1ccc(S(=O)(=O)[N-]c2nc3ccccc3nc2-[n+]2ccn(Cc3ccccc3)c2)cc1 | inactive
13 | N#CC1=C(N)Oc2ccc3ccccc3c2C1c1cccnc1 (configuration not stated) | 12.6 µM (active)
14 | Cn1c2nc(=O)[nH]c(=O)c-2cc2ccccc21 | inactive
15 | Nc1ccc2c3c(cccc13)C(=O)N(c1ccccc1)C2=O | inactive
16 | Cc1ccc(NNC2=C3N=NN=C3C=CC2=O)cc1 | 44.7 µM (active)
17 | Cc1csc(NC(=O)c2cc3c(s2)-c2ccccc2OC3)n1 | inactive
18 | COc1ccc(-n2nc(C)c3onc(C)c3c2=O)cc1 | inactive
19 | CC(C)C[C@@H](CN1CCC[C@H]1CN1C(=O)C(=O)NC[C@@H]1Cc1ccccc1)N1C[C@H](Cc2ccccc2)N(CC2CCCCC2)C(=O)C1=O | 35.5 µM (active)
20 | COc1cc(Cn2c(N)c(C#N)c3nc4ccccc4nc32)cc(OC)c1 | inactive
21 | CCOC(=O)c1ccc(N2C(=O)c3[nH]nc(-c4ccc(OC)cc4)c3C2c2cccc(O)c2)cc1 (configuration not stated) | 31.6 µM (active)
22 | CC(=O)Nc1ccc(NC(=O)C(C)OC(=O)c2ccccc2C(=O)c2ccc(Cl)c([N+](=O)[O-])c2)cc1 (configuration not stated) | 39.8 µM (active)
23 | COc1cccc2c3c(c(C)nc12)CCN3c1ccccc1 | inactive
24 | Cc1ccc(-c2cc(C#N)c(=O)n(Cc3c(Cl)cccc3Cl)c2)cc1 | inactive
25 | CN1CCN(C2=CC3=CC(=C(C#N)C#N)CCC3CC2)CC1 (configuration not stated) | inactive
26 | CCOc1ncccc1C(=O)N(CC)CC(=O)NCc1ccc(Cl)cc1 | inactive

Row | SMILES | Potency
27 | Cc1cc(Nc2ccc(F)cc2)n2c(nc3ccccc32)c1C#N | inactive
28 | Cc1cc(C)c(C(=O)COC(=O)C2CCN(c3ccc(C(F)(F)F)cn3)CC2)c(C)c1 | inactive
29 | CN(C1=NS(=O)(=O)c2ccccc21)c1ccc(OC(=O)c2ccncc2)cc1 | inactive
30 | Cc1ccc(NC(=O)NN2CCOCC2)cc1 | inactive
31 | CSc1c(CC(=O)NCCCO)n(Cc2ccccc2)c2ccccc12 | inactive
32 | CCc1cc2c(COC(=O)c3cc(S(=O)(=O)N4CCOCC4)ccc3F)cc(=O)oc2cc1O | inactive
33 | c1ccc(COc2ccccc2CNC23CC4CC(CC(C4)C2)C3)cc1 | 20 µM (active)
34 | CCCn1nc(NC(C)=O)c2cc3cccc(C)c3nc21 | inactive
35 | CCc1c(C)c2ccc(O)c(CN3CCCC3)c2oc1=O | inactive
36 | CCC(C)N1CCC2(CC1)N=c1c3c(O)c4c(O)c(C)c5c(c4c1=N2)C(=O)[C@@](C)(OC=C[C@H](OC)[C@@H](C)[C@@H](OC(C)=O)[C@H](C)[C@H](O)[C@H](C)[C@@H](O)[C@@H](C)C=CC=C(C)C(=O)N3)O5 (some centres not stated) | 22.4 µM (active)
37 | CCCCc1ccc(Nc2nc(O)cc(CCC)n2)cc1 | 39.8 µM (active)
38 | COc1cccc2cc(C(=O)NCc3ccc(Cl)cc3)c(=O)oc12 | inactive
39 | COCCN(C(=O)Cc1cccs1)C(C(=O)NCc1ccc(OC)cc1)c1ccc(C(C)C)cc1 (configuration not stated) | 39.8 µM (active)
40 | CCOc1ccc(C(=O)C2=C(O)C(=O)N(c3ncccn3)C2c2ccc(C)cc2)cc1 (configuration not stated) | inactive
41 | O=C(NNc1ccccn1)C(c1ccccc1)c1ccccc1 | inactive
42 | COc1cccc(-c2ccc3c(N)c(C(=O)Nc4ccc(Cl)cc4F)sc3n2)c1 | inactive
43 | CC(=O)c1cccc(NC(=O)CC2SC(N/N=C/c3ccccc3)=NC2=O)c1 (configuration not stated) | inactive
44 | CCN(CC)c1ncnc2c1cnn2Cc1ccc(Cl)cc1 | inactive
45 | CC(=O)Oc1ccc(-c2cc3c(OC(C)=O)cc(OC(C)=O)cc3oc2=O)cc1 | inactive
46 | C[C@@H]1CN([C@@H](C)CO)C(=O)c2cccc(NC(=O)C3CCCCC3)c2O[C@@H]1CN(C)Cc1ccc(Cl)c(Cl)c1 | 35.5 µM (active)
47 | C(=NOCc1ccccc1)c1ccccn1 | inactive
48 | C/C(=N\Nc1ccc([N+](=O)[O-])cc1)c1ccco1 | inactive
49 | CCOC(=O)c1cnc2c(C)cc(Cl)cc2c1N1CCN(C)CC1 | inactive
50 | COc1cccc(-c2sc3ccccc3c2-c2ccc(OCCN(C)C)cc2)c1 | 28.2 µM (active)
51 | CCSc1nnc(-c2sc3nnc(-c4ccccc4)c(-c4ccccc4)c3c2N)o1 | inactive
52 | Cc1cc(C)c2cc(CN(Cc3nnnn3C3CCCCC3)CC3CCCO3)c(O)nc2c1 (configuration not stated) | 22.4 µM (active)

Row | SMILES | Potency
53 | O=C(Nc1cccc(-c2cn3c(n2)SCC3)c1)c1ccc2c(c1)OCO2 | inactive
54 | O=C(NCc1nnc(S)n1-c1cccc(C(F)(F)F)c1)c1ccc(S(=O)(=O)N2CCCCC2)cc1 | inactive
55 | COCCCNC(=O)/C(C#N)=C/c1c(N2CCN(C)CC2)nc2c(C)cccn2c1=O | inactive
56 | O=C1c2ccccc2S(=O)(=O)c2cc(N3CCC(C(=O)N4CCCCC4)CC3)ccc21 | inactive
57 | CCOc1ccc(CCN2C(=O)C(=O)N([C@@H](CC(C)C)CN3CCC[C@H]3CN3C(=O)C(=O)NC[C@@H]3Cc3ccccc3)C[C@@H]2Cc2ccccc2)cc1 | 25.1 µM (active)
58 | O=S(=O)(/C=C/c1ccccc1)NCc1ccccc1Cl | inactive
59 | COc1ccc(-n2c(=O)/c(=C\c3cccs3)s/c2=C(/C#N)C(=O)N2CCN(C)CC2)cc1 | inactive
60 | O=S(=O)(Nc1ccc(C(O)(C(F)(F)F)C(F)(F)F)cc1)c1ccc(Cl)c2nonc12 | 22.4 µM (active)
61 | Nc1nc(N)c2cc(CNc3ccc(Cl)c(Cl)c3)ccc2n1 | 11.2 µM (active)
62 | C=C(C)c1nc(Oc2ccccc2)nc(Oc2ccccc2)n1 | 33.6 µM (active)
63 | Cc1cccc(NC(=O)c2cc(-c3cc(Cl)ccc3O)[nH]n2)c1 | inactive
64 | Cc1cccn2c(=O)c3cc(C(=O)NC4CCCCCC4)sc3nc12 | inactive
65 | c1ccc(CN2CCC(Nc3nc(-c4cccs4)nc4ccccc34)CC2)cc1 | 31.6 µM (active)
66 | Cc1ccc2nc3c(cc(C#N)c(=O)n3-c3nccs3)c(=O)n2c1 | inactive
67 | CC(=O)n1cc(N(C(=O)CCl)c2ccccc2)c2ccccc21 | 22.4 µM (active)
68 | CCCCc1c(-c2ccc(F)cc2F)ncn1CCc1ccccc1OC | 35.5 µM (active)
69 | Cc1cc(-c2ccc(Br)s2)nc(-n2cccc2)n1 | inactive
70 | O=C(CCl)Nc1cccc(-c2cnc3ccccc3n2)c1 | 3.98 µM (active)
71 | CCOc1cc(C(=O)O)ccc1OCCOc1ccccc1 | inactive
72 | COc1cccc(C=C(C(C)=O)C(=O)c2ccccc2)c1 | 31.6 µM (active)
73 | COc1ccc(-c2cc(NC=O)c3ncc(-c4cnn(C)c4)n3c2)cc1 | inactive
74 | CCN1/C(=C/C=C/c2oc3ccc(-c4ccccc4)cc3[n+]2CC)Oc2ccc(-c3ccccc3)cc21 | 29.9 µM (active)
75 | c1cncc(-c2nc(N3CCOCC3)c3c4c(sc3n2)CCC4)c1 | inactive
76 | COc1ccccc1N1CCN(C(=O)Cn2ncc3c2-c2cc(C)ccc2OC3)CC1 | 22.4 µM (active)
77 | CC1Cc2ccccc2N1CC(=O)NC(=O)NC1CCCC1 (configuration not stated) | inactive
78 | NC(COCc1ccccc1)c1csc(NC(=O)Nc2cccc(C(F)(F)F)c2)n1 (configuration not stated) | 39.8 µM (active)

Row | SMILES | Potency
79 | Cc1cc(N(C)Cc2ccccc2)nc2cc(O)ccc12 | inactive
80 | O=C(O)CCCC(=O)N1CCN(c2nc(-c3ccccc3)c3ccccc3n2)CC1 | inactive
81 | Cc1ccc(NC(=O)CCS(=O)(=O)c2ccccc2)cc1S(=O)(=O)N1CCOCC1 | inactive
82 | CCC(CC)COC(=O)C1=C(C)NC(=O)NC1c1ccc([N+](=O)[O-])cc1 (configuration not stated) | inactive
83 | CCOC(=O)c1s/c(=N\C(=O)/C=C/c2cccs2)n(C)c1C | inactive
84 | COc1ccc([N+](=O)[O-])cc1C(=O)Nc1ccc(Cc2ccncc2)cc1 | inactive
85 | CCOCCCn1/c(=N/C(=O)c2cccnc2)c(C(=O)OCC)cc2c(=O)n3ccccc3nc21 | inactive
86 | CC1=C/C(=N\OS(=O)(=O)c2ccccc2)C(C(C)C)=CC1=O | 31.6 µM (active)
87 | O=C1OCCN=C1/C=C(\O)c1ccc(Cl)cc1 | inactive
88 | CC(C)c1ccc(/C=C(/C#N)c2nnc(NC(=O)c3ccccc3)s2)cc1 | inactive
89 | Cc1nc2sc(C(=O)OC(C)C)c(N)c2c(C)c1C | inactive
90 | COc1ccc(-c2ccc3c(N)c(C(=O)Nc4cc(F)ccc4C)sc3n2)cc1 | inactive
91 | CCOC(=O)C1CCN(C(=O)c2ccc(CNS(=O)(=O)c3ccc(OC)cc3)cc2)CC1 | inactive
92 | C[C@@H](NC(=O)c1[nH]cnc1C(=O)N[C@@H](Cc1ccccc1)C(=O)OC(C)(C)C)c1ccccc1 | 35.5 µM (active)
93 | Cc1cccn2c(=O)c3cc(C(=O)NCc4ccccc4)c(=N)n(CCCN4CCOCC4)c3nc12 | inactive
94 | Oc1c(Cl)cc(Cl)cc1/C=N\c1cc(C(F)(F)F)ccc1N1CCc2ccccc2C1 | inactive
95 | CC(=O)Nc1ccc(S(=O)(=O)Nc2nc3nc(-c4ccccc4)cc(-c4ccccc4)n3n2)cc1 | inactive
96 | CCOC(=O)c1ccc(-c2ccc(/C=N/NC(=O)c3cncc(Br)c3)o2)cc1 | inactive
97 | CC1CCN(CCN=C(S)Nc2ccc(Cl)cc2)CC1 | inactive
98 | Cc1cccc(NC(=O)CN(C)C(=O)Cc2ccc(-c3ccccc3)cc2)c1C | inactive
99 | CCN(CC)c1ccc2c(C)c(CO)c(=O)oc2c1 | inactive
100 | COc1cccc(NC=C2C(=O)CCCC2=O)c1 | inactive
101 | COc1cc(CNC(C)(C)CO)cc(Br)c1OCc1ccccc1 | inactive
102 | N#Cc1ccc2sn(-c3ccccc3)c(=O)c2c1 | 22.4 µM (active)
